# Screening results from PubChem.
# Hits are enriched below; roughly 12% of the tested compounds scored in any of these assays.
# PI5P4Ka inh: PI5P4K alpha (human) kinase inhibition. PI5P4Kalpha enzyme, ADP-Glo luminescence, 60 min; active compounds read low. max response, %. hit rate 1.2% among 330,000. AID 652105; active = max response of -50% or lower; inconclusive = between -30% and -50%; inactive = -30% or higher; also: value at the top dose of about 77 µM; % is scaled to controls: 0 for no effect and ±100 for the full control effect
# Target sequence (P48426 whole entry, looked up): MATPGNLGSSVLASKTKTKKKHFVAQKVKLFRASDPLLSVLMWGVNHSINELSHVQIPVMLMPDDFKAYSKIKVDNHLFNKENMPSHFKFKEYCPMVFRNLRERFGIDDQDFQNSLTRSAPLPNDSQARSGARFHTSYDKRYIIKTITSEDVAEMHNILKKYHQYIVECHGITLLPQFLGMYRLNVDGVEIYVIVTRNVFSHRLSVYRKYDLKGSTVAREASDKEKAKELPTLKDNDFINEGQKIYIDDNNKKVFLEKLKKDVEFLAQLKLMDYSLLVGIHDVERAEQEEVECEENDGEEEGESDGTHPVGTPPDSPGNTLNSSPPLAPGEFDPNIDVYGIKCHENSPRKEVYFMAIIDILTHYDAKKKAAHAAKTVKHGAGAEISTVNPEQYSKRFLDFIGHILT
#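 Quantitative HTS of the MLSMR library against PI5P4Kalpha with substrate. ATP added last at 5 microM final; room temperature, 60 minutes. Remaining ATP depleted, ADP converted and read as luminescence.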
# HP1b binding inh: blocks HP1-beta chromodomain binding to methylated histone tails. AlphaScreen HP1-beta / biotin-H3K9me3 peptide binding. Potency, µM (doses to about 114 µM), without a hit: top-dose activity change, negative = inhibition, hits mostly inhibitors. hit rate 0.56% among 390,000. AID 540317; also: potency is read from the fitted curve at half-maximal effect; nearly all actives have a fitted effect of over 70% in size
#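 HP1-beta protein (50 nM final) preincubated 30 min at room temperature with biotinylated H3(1-18)K9me3 peptide (50 nM) in PBS pH 7.4, 0.01% Tween-20, then compound added for 30 min. AlphaScreen streptavidin donor/nickel chelate acceptor beads (10 ug/mL final), 30 min dark, luminescence read.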
# JMJD2A Tudor inh: inhibitors of human JMJD2A Tudor domain; Potency, µM (top dose mostly 114 µM), for the others: at the highest dose activity change, negative = inhibition, most hits filed as inhibitors; hit rate 4.4% among 390,000; O75164; AlphaScreen JMJD2A-Tudor / H3K4me3 peptide binding; also: potency is read from the fitted curve at half-maximal effect; % is scaled to controls: 0 for no effect and ±100 for the full control effect; nearly all actives have a fitted effect of over 50% in size
# BAZ2B block: inhibitors of human BAZ2B bromodomain. Q9UIF8. AlphaScreen BAZ2B-H3K14Ac peptide displacement. Potency, µM (series often up to 114 µM), without a hit: at the highest dose activity change, negative = inhibition, most hits filed as inhibitors. hit rate 4.4% among 360,000; also: potency is read from the fitted curve at half-maximal effect; % is scaled to controls: 0 for no effect and ±100 for the full control effect; nearly all actives have a fitted effect of over 60% in size
#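 AlphaScreen displacement: compounds (up to 110uM) incubated 30 min at room temperature with a preformed 50 nM BAZ2B/50 nM biotinylated H3K14Ac peptide complex in PBS pH 7.4 with Tween-20. Donor and acceptor beads at 10 ug/mL final added, 20 min light-protected before reading.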
# PLK1 PBD block: PLK1 (human) polo-box domain binding inhibition; Plk1 PBD binding of FITC phosphopeptide, fluorescence polarization; P53350; AID 720504; Potency, µM, without a hit: max response, negative = inhibition, usual class: inhibitors; hit rate 2.8% among 360,000; also: potency is read from the fitted curve at half-maximal effect; series mostly up to about 57 µM; % is scaled to controls: 0 for no effect and ±100 for the full control effect; nearly all actives have a fitted effect of over 65% in size
# G9a block: inhibitors of human histone lysine methyltransferase G9a | G9a H3K9 monomethylation, AlphaScreen, 2 h | Potency, µM (highest dose often 102 µM), inactives show at the highest dose activity, negative = inhibition, actives largely listed as inhibitors | hit rate 8.8% among 350,000; also: potency is read from the fitted curve at half-maximal effect; % is scaled to controls: 0 for no effect and ±100 for the full control effect; nearly all actives have a fitted effect of over 75% in size
# Target sequence (Q96KQ7 913-1193 limits assumed): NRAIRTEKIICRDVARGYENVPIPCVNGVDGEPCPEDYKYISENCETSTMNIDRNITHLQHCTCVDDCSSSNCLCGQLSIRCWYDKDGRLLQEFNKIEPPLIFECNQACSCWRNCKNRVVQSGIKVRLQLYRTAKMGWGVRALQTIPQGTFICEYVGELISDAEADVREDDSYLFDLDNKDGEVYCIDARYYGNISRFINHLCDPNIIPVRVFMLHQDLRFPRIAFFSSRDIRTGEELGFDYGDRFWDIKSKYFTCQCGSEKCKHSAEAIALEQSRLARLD
#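 Compounds were preincubated with 20 nM G9a for 15 min, after which biotinylated H3K9 peptide (500 nM) and SAM (20 uM) started a 2 h room-temperature reaction. Monomethylated product was quantified by antibody-based AlphaScreen chemiluminescence.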
# * = called active by the depositor; ? = inconclusive; nt = no result given; [ ] = another dose, or the depositor's remark. Unless noted, calls follow the shape of the dose curve; as a rule, active = well fitted curve in the direction sought with a large enough effect; inconclusive = small, poorly fitted or top-dose-only effect, or another doubt; inactive = no such curve, though single readings can be large; an effect the other way counts as inactive or inconclusive.
SMILES,PI5P4Ka inh,HP1b binding inh,JMJD2A Tudor inh,BAZ2B block,PLK1 PBD block,G9a block
CCOc1ccccc1NC(=O)N(Cc1ccc(F)cc1)C1CCN(CC)CC1,nt,24.0%,-8.6%,-11.0%,nt,-32.9%[59 µM]
O=C(CSc1nnc(C2COc3ccccc3O2)o1)Nc1nccs1 (stereo not drawn),2.0,48.2%,79.4µM*,39.8µM*,-1.3%,0.2%
CC1(C)Cc2c(sc3ncn4c(=S)[nH]nc4c23)CO1,-53.2*,?,?,7.5%,29.9µM*,3.16µM*
c1cncc(-c2csc(NCc3ccco3)n2)c1,-3.2,-0.1%,?,-38.0%,-13.4%,13.2%[12.7 µM]
O=C1CSC(=S)N1/N=C/c1ccc(Cl)c([N+](=O)[O-])c1,nt,nt,nt,35.5µM*,nt,nt
O=C(CSc1nnc(COc2ccccc2)o1)NCCc1ccccc1,?,?,3.16µM*,6.2%,2.67µM*,-4.0%[59 µM]
CC1CN(C(=O)COC(=O)c2cncc(Br)c2)CC(C)O1 (stereo not drawn),-4.9,nt,nt,nt,-23.3%,nt
S=c1[nH]nc(Cc2ccccc2)n1Cc1ccco1,nt,-19.4%,3.98µM*,-4.1%,-15.6%,?
CC1CCc2nc(-c3cc4c(ccc5ccccc54)oc3=O)sc2C1 (stereo not drawn),nt,18.5%[57 µM],10.8%[57.1 µM],nt,nt,nt
O=C(NCCc1ccccc1)C1CCN(c2ncnc3c2nc2n3CCCCC2)CC1,nt,31.9%,11.2%,5.3%,nt,10.8%[59 µM]
CC(C)(C)OC(=O)N1C=CCC1CN1C(=O)COCC1=O (stereo not drawn),nt,40.5%,2.8%,nt,nt,nt
COc1ncc2nc(-c3cccs3)c(=O)n(Cc3ccc(F)cc3)c2n1,nt,nt,nt,nt,nt,24.3%[0.501 µM]
COc1cc(C)ccc1OCCSc1nc2ccc(NC(C)=O)cc2s1,nt,21.2%,?,?,nt,-7.6%[59 µM]
CCCNC(=O)Nc1ccccc1SC,4.3,19.6%,-16.3%,-18.5%,?,39.8µM*
O=C(Nc1nnc(-c2ccc(Cl)cc2)o1)C1=COCCO1,5.8,27.8%,?,50.1µM*,-4.3%,47.8%[59 µM]
Cc1cc(C)c(NC(=O)Cn2c(=O)n(CCC(=O)NCc3ccccc3Cl)c(=O)c3sccc32)c(C)c1,nt,19.3%,3.4%,0.3%,nt,6.2%[59 µM]
Cc1ccc(C)c(NC(=O)CSc2ncc3c(n2)-c2ccc(Cl)cc2N(C)S3(=O)=O)c1,nt,4.5%,-7.1%,-3.1%,nt,-12.5%[59 µM]
CCOc1ccc2c(c1)c(=O)c(S(=O)(=O)c1ccc(C)cc1)cn2Cc1ccccc1Cl,nt,23.4%,-16.2%,-2.9%,nt,-2.3%[59 µM]
Cc1c(C(=O)NNS(=O)(=O)c2ccccc2)sc(=S)n1C,-8.8,34.1%,8.91µM*,?,-10.8%,29.8%[59 µM]
CCN(CC)S(=O)(=O)c1ccc2oc(SCC(=O)NC3CC3)nc2c1,-14.2,-22.0%,-0.7%,?,21.2µM*,12.6µM*
Cc1noc(C)c1C(=O)N1CCC2(CCCN(C(=O)NC(C)C)C2)CC1,nt,nt,nt,nt,nt,-7.7%[12.7 µM]
CCOC(=O)N1CCC(N2C(=O)c3ccccc3C2Nc2ccc(S(=O)(=O)N3CCCCC3)cc2)CC1 (stereo not drawn),nt,nt,nt,-5.9%,nt,39.8µM*
CCOC(=O)c1cnc(SCCc2ccccc2)nc1N,nt,70.7%,66.2%,50.8%,-8.1%,110.0%
CN1CCN(c2nc3c(c(=O)n(C)c(=O)n3C)n2Cc2cccc3ccccc23)CC1,0.8,5.6%,-20.4%,-36.1%,-21.3%,44.7µM*
N/C(=N\OC(=O)COc1ccc(Br)cc1)c1ccncc1,2.9,38.3%,-4.1%,5.7%,2.8%,-3.9%[59 µM]
SMILES,PI5P4Ka inh,HP1b binding inh,JMJD2A Tudor inh,BAZ2B block,PLK1 PBD block,G9a block
O=[N+]([O-])c1cc(Br)c(Nc2ccccc2)c([N+](=O)[O-])c1,2.9,?,20µM*,14.1µM*,29.9µM*,39.8µM*
COc1ccc(OC)c(/C=c2\sc3nc(-c4cccs4)nn3c2=O)c1,-3.1,9.6%,-16.7%,-3.6%,?,11.2µM*
CC1CC2(CC(C)(C(=O)CSc3n[nH]c(-c4ccccc4Cl)n3)OC2=O)C(=O)O1 (stereo not drawn),1.7,37.7%,?,-9.1%,?,?
COn1c(=S)[nH]c2ccccc2c1=O,nt,11.7%,89.1µM*,-9.1%,-10.7%,?
Cc1ccc(C(=O)Nc2c(-c3ccccc3)nc3ccccn23)cc1C,nt,8.5%,-20.8%,-5.4%,nt,-9.8%[59 µM]
CC(=O)N1CCCc2cc(S(=O)(=O)Nc3ccc(C)cc3C)ccc21,14.3,4.8%,-13.9%,?,-2.5%,-12.3%
CCOC(=O)c1cc(-c2ccc(OC)cc2)n(CCC(=O)NCCc2ccccc2)c1C,nt,-9.9%,?,-32.2%,nt,-34.8%[59 µM]
Cc1ccccc1CN1CCc2c(OCC(=O)N3CCCCC3)cccc2C1=O,-10.9,-15.6%,?,-33.7%,29.9µM*,-22.2%
CC(C)N=c1cc2n(-c3ccc(Cl)cc3)c3ccccc3nc-2cc1Nc1ccc(Cl)cc1,-0.8,4.47µM*,7.08µM*,nt,-11.2%,2.51µM*
O=C(CCS(=O)(=O)c1ccc(Br)s1)Nc1ccccc1Br,0.4,0.9%,-19.7%,-32.9%,-8.2%,50.1µM*
CN(C)c1ccc(NC(=O)COC(=O)c2cc(=O)c3ccccc3o2)cc1,-11.3,38.2%,-14.6%,-30.9%,-10.1%,10µM*
CCc1ccc(/C=C2\SC(=S)N(CCCC(=O)Nc3ccc(C(=O)O)cc3)C2=O)cc1,-4.9,?,50.1µM*,35.5µM*,?,-2.8%
O=C(O)CCCN1C(=O)/C(=C/c2ccncc2)SC1=S,-0.2,29.0%,11.3%,-7.2%,-4.9%,11.4%[12.7 µM]
CCN1CCN(C(=O)NC2CCCCC2)CC1,-0.2,?,28.2µM*,?,-8.2%,nt
O=S(=O)(c1ccc(F)cc1)N1CCN(c2nc(-c3ccccc3)nc3cc(Cl)ccc23)CC1,nt,15.0%,-12.3%,nt,nt,nt
Cc1ccc(N2CC(C(=O)Nc3ccccc3C(=O)NC3CCCCC3)CC2=O)cc1 (stereo not drawn),nt,29.7%,-10.4%,2.1%,-2.4%,0.7%[59 µM]
COc1ccc(-c2csc(-c3nc(-c4ccc(Br)s4)cs3)n2)cc1F,nt,36.0%,1.4%,5.0%,nt,-44.5%[59 µM]
COC(=O)c1ccc(C2C(C(=O)c3ccco3)=C(O)C(=O)N2CC2CCCO2)cc1 (stereo not drawn),-6.6,31.4%,17.6%,-24.4%,1.0%,44.7µM*
C=C(C)C(=O)Nc1ccc2c(c1)OCCOCCOCCO2,-73.8*,12.6µM*,17.8µM*,11.2µM*,-20.8%,10µM*
CCOC(=O)C1=C(C)OC(N)=C(C#N)C1c1ccsc1 (stereo not drawn),nt,41.0%,-6.7%,-37.5%,-6.1%,10µM*
O=C(CSc1nnc2scc(-c3ccccc3)n12)N1CCN(Cc2ccccc2)CC1,-7.2,12.6%,-17.4%,3.0%,-17.6%,?
CCOc1ccccc1NC(=O)Cn1nc(-c2ccco2)ccc1=O,?,-7.2%,-17.7%,-12.4%,-25.4%,-24.5%
CC(C)NC(=S)N1CCN(Cc2ccc3c(c2)OCO3)CC1,-0.2,16.5%,-13.7%,-18.5%,-7.9%,42.7%[12.7 µM]
CN=c1scc(-c2cccs2)n1/N=C/c1ccc(O)c(O)c1O,-75.4*,5.01µM*,25.1µM*,25.1µM*,6.7µM*,7.94µM*
